# Measured values taken from PubChem BioAssay (NCI).
# Compounds without any hit were thinned out: in the full panel of roughly 79,000, 15% have a hit. A number with no mark means an inactive call. Calls of active or inactive are those of the source. Cut-off read from the data, not from the text of the source: active = growth inhibition above about 70%; inactive = the rest.
# Assays:
# [1] = NCI Yeast Anticancer Drug Screen. Data for the rad52 strain (AID 147);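 note: 0% = growth of vehicle-treated control cultures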; settings: S. cerevisiae rad52 mutant growth inhibition, active compounds read high
# In short: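 The repair-mutant yeast strain was incubated with compounds, then growth was read and inhibition derived relative to vehicle.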
# [2] = NCI Yeast Anticancer Drug Screen. Data for the wt1 strain (AID 149);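 note: 0% = growth of vehicle-treated wt1 cultures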; settings: S. cerevisiae wt1 strain (SPY 50644) growth inhibition, active compounds read high
# In short: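 Readout: yeast growth inhibition, normalised to vehicle controls, in the wt1 strain exposed to test compounds.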
# [3] = NCI Yeast Anticancer Drug Screen. Data for the rad50EPP+ strain (AID 151);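 note: 0% = growth of vehicle-treated control cultures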; settings: S. cerevisiae rad50 mutant strain, active compounds read high
# In short: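 Vehicle-normalised growth inhibition; rad50EPP+ yeast strain, altered in DNA damage repair, compound-treated.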
# [4] = NCI Yeast Anticancer Drug Screen. Data for the mgt1 strain (AID 153); settings: S. cerevisiae mgt1 mutant growth inhibition, active compounds read high
# In short: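 Vehicle-normalized growth inhibition is determined in mgt1 yeast, a strain selected for a defined alteration in DNA repair or cell cycle control.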
# [5] = NCI Yeast Anticancer Drug Screen. Data for the rad50 strain (AID 155);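 note: 0% = growth of vehicle-only cultures of the same strain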; settings: S. cerevisiae rad50 strain growth inhibition, active compounds read high
# In short: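 Compounds were tested on a yeast strain with an engineered DNA damage repair alteration; the reported value is growth inhibition normalised to vehicle treatment.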
# [6] = NCI Yeast Anticancer Drug Screen. Data for the mec2-1 strain (AID 157); settings: S. cerevisiae mec2-1 strain, active compounds read high
# In short: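 Mutant yeast (mec2-1) grown with compound; growth inhibition relative to vehicle control reported.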
# [7] = NCI Yeast Anticancer Drug Screen. Data for the rad14 strain (AID 159);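 note: 0% = growth of vehicle-treated control cultures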; settings: S. cerevisiae rad14 strain growth inhibition, active compounds read high
# In short: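 Compound-treated yeast with a defined DNA-repair lesion; growth inhibition normalised to vehicle-treated cultures.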
# [8] = NCI Yeast Anticancer Drug Screen. Data for the sgs1 mgt1 strain (AID 161);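 note: 0% = growth of cultures given vehicle only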; settings: S. cerevisiae sgs1 mgt1 strain, active compounds read high
# In short: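 Compounds are added to genetically altered yeast, and growth is compared with cultures given vehicle alone to give percent inhibition.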
# [9] = NCI Yeast Anticancer Drug Screen. Data for the CLN2oe strain (AID 163);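 note: 0% = growth of vehicle-only control cultures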; settings: S. cerevisiae CLN2oe strain, active compounds read high
# In short: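 Compounds are applied to yeast harbouring a defined cell-cycle control change; reduced growth compared with vehicle-treated controls gives the value.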
# [10] = NCI Yeast Anticancer Drug Screen. Data for the cln2 rad14 strain (AID 165);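 note: 0% = growth equal to vehicle treated cultures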; settings: S. cerevisiae cln2 rad14 strain, active compounds read high
# In short: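 Readout is yeast growth inhibition versus vehicle-treated controls, using a strain with cln2 and rad14 alterations exposed to compound.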
# [11] = NCI Yeast Anticancer Drug Screen. Data for the wt2 strain (AID 169);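 note: 0% = growth of vehicle-treated yeast cultures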; settings: S. cerevisiae wt2 strain growth inhibition, active compounds read high
# In short: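 Against vehicle-treated controls, the growth of yeast exposed to each compound was compared, and the inhibition was recorded.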
# [12] = NCI Yeast Anticancer Drug Screen. Data for the mlh1 strain (AID 171);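 note: 0% = growth of vehicle-treated control cultures of the same strain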; settings: S. cerevisiae mlh1 strain growth inhibition, active compounds read high
# In short: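 Measured: yeast growth. Reference: vehicle-treated controls. Organism: strain with a defined alteration affecting DNA damage repair or cell cycle control, treated with compound.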
# [13] = NCI Yeast Anticancer Drug Screen. Data for the sgs1 strain (AID 173);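 note: 0% = growth of vehicle-only control cultures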; settings: S. cerevisiae sgs1 mutant, active compounds read high
# In short: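 Each compound was added to cultures of the altered yeast strain. Growth was recorded, and inhibition was derived by comparison with vehicle controls.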
# [14] = NCI Yeast Anticancer Drug Screen. Data for the mlh1 rad18 strain (AID 175); settings: S. cerevisiae mlh1 rad18 strain growth inhibition, active compounds read high
# In short: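 Genetically defined yeast (DNA repair-deficient) exposed to compounds; growth inhibition determined relative to vehicle.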
# [15] = NCI Yeast Anticancer Drug Screen. Data for the rad18 strain (AID 177); settings: S. cerevisiae rad18 mutant growth inhibition, active compounds read high
# In short: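 Vehicle-treated cultures served as the baseline for scoring compound-induced growth inhibition in DNA-repair-mutant yeast.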
# [16] = NCI Yeast Anticancer Drug Screen. Data for the bub3 strain (AID 167); settings: S. cerevisiae bub3 mutant strain, active compounds read high
# In short: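 Growth of a checkpoint-deficient yeast mutant is measured after compound exposure. Values represent inhibition relative to vehicle.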
# [17] = at 5.0 µM (retest, dose inferred, filed as 0.5)
# [18] = at 50.0 µM (retest, dose inferred, filed as 5.0)
smiles,measurement,setting,value
CC(=O)ON=C1C=CC(=C(C#N)c2ccc(Cl)cc2)C=C1,growth inhibition,[1]; at 1.2 µM,1%
same,growth inhibition,[1]; at 3.7 µM,-1%
same,growth inhibition,[1]; at 11.0 µM,1%
same,growth inhibition,[1]; at 33.0 µM,22%
same,growth inhibition,[1]; at 100.0 µM,69%
same,growth inhibition,[2]; at 1.2 µM,0%
same,growth inhibition,[2]; at 3.7 µM,0%
same,growth inhibition,[2]; at 11.0 µM,4%
same,growth inhibition,[2]; at 33.0 µM,10%
same,growth inhibition,[2]; at 100.0 µM,61%
same,growth inhibition,[3]; at 1.2 µM,19%
same,growth inhibition,[3]; at 3.7 µM,38%
same,growth inhibition,[3]; at 11.0 µM,64%
same,growth inhibition,[3]; at 33.0 µM,91% (active)
same,growth inhibition,[3]; at 100.0 µM,96% (active)
same,growth inhibition,[4]; at 1.2 µM,0%
same,growth inhibition,[4]; at 3.7 µM,2%
same,growth inhibition,[4]; at 11.0 µM,4%
same,growth inhibition,[4]; at 33.0 µM,42%
same,growth inhibition,[4]; at 100.0 µM,77% (active)
same,growth inhibition,[5]; at 1.2 µM,0%
same,growth inhibition,[5]; at 3.7 µM,-3%
same,growth inhibition,[5]; [17],25%
same,growth inhibition,[5]; at 11.0 µM,-1%
same,growth inhibition,[5]; at 33.0 µM,9%
same,growth inhibition,[5]; [18],97% (active)
same,growth inhibition,[5]; at 50.0 µM,99.4% (active)
same,growth inhibition,[5]; at 100.0 µM,59%
same,growth inhibition,[6]; at 1.2 µM,-1%
same,growth inhibition,[6]; at 3.7 µM,0%
same,growth inhibition,[6]; [17],11%
same,growth inhibition,[6]; at 11.0 µM,1%
same,growth inhibition,[6]; at 33.0 µM,19%
same,growth inhibition,[6]; [18],99% (active)
same,growth inhibition,[6]; at 50.0 µM,99% (active)
same,growth inhibition,[6]; at 100.0 µM,59%
same,growth inhibition,[7]; at 1.2 µM,-3%
same,growth inhibition,[7]; at 3.7 µM,-4%
same,growth inhibition,[7]; at 11.0 µM,-1%
same,growth inhibition,[7]; at 33.0 µM,22%
same,growth inhibition,[7]; at 100.0 µM,98% (active)
same,growth inhibition,[8]; [17],41%
same,growth inhibition,[8]; [18],99% (active)
same,growth inhibition,[8]; at 50.0 µM,99.5% (active)
same,growth inhibition,[9]; at 1.2 µM,-3%
same,growth inhibition,[9]; at 3.7 µM,-8%
same,growth inhibition,[9]; at 11.0 µM,-1%
same,growth inhibition,[9]; at 33.0 µM,3%
same,growth inhibition,[9]; at 100.0 µM,56%
same,growth inhibition,[10]; [17],7%
same,growth inhibition,[10]; [18],98% (active)
same,growth inhibition,[10]; at 50.0 µM,77.1% (active)
same,growth inhibition,[11]; at 1.2 µM,1%
same,growth inhibition,[11]; at 3.7 µM,3%
same,growth inhibition,[11]; at 11.0 µM,9%
same,growth inhibition,[11]; at 33.0 µM,52%
same,growth inhibition,[11]; at 100.0 µM,86% (active)
same,growth inhibition,[12]; at 1.2 µM,4%
same,growth inhibition,[12]; at 3.7 µM,3%
same,growth inhibition,[12]; at 11.0 µM,9%
same,growth inhibition,[12]; at 33.0 µM,38%
same,growth inhibition,[12]; at 100.0 µM,74% (active)
same,growth inhibition,[13]; at 1.2 µM,2%
same,growth inhibition,[13]; at 3.7 µM,10%
same,growth inhibition,[13]; at 11.0 µM,16%
same,growth inhibition,[13]; at 33.0 µM,58%
same,growth inhibition,[13]; at 100.0 µM,95% (active)
same,growth inhibition,[14]; [17],29%
same,growth inhibition,[14]; [18],97% (active)
same,growth inhibition,[14]; at 50.0 µM,98.5% (active)
same,growth inhibition,[15]; at 1.2 µM,2%
same,growth inhibition,[15]; at 3.7 µM,1%
same,growth inhibition,[15]; at 11.0 µM,2%
same,growth inhibition,[15]; at 33.0 µM,19%
same,growth inhibition,[15]; at 100.0 µM,67%
O/N=C\c1c(O)ccc2ccccc12,growth inhibition,[1]; at 1.2 µM,-4%
same,growth inhibition,[1]; at 3.7 µM,0%
same,growth inhibition,[1]; at 11.0 µM,7%
same,growth inhibition,[1]; at 33.0 µM,31%
same,growth inhibition,[1]; at 100.0 µM,72% (active)
same,growth inhibition,[2]; at 1.2 µM,-2%
same,growth inhibition,[2]; at 3.7 µM,-5%
same,growth inhibition,[2]; at 11.0 µM,0%
same,growth inhibition,[2]; at 33.0 µM,5%
same,growth inhibition,[2]; at 100.0 µM,22%
same,growth inhibition,[3]; at 1.2 µM,2%
same,growth inhibition,[3]; at 3.7 µM,10%
same,growth inhibition,[3]; at 11.0 µM,19%
same,growth inhibition,[3]; at 33.0 µM,54%
same,growth inhibition,[3]; at 100.0 µM,74% (active)
same,growth inhibition,[4]; at 1.2 µM,-4%
same,growth inhibition,[4]; at 3.7 µM,1%
same,growth inhibition,[4]; at 11.0 µM,1%
same,growth inhibition,[4]; at 33.0 µM,7%
same,growth inhibition,[4]; at 100.0 µM,52%
same,growth inhibition,[5]; at 1.2 µM,1%
same,growth inhibition,[5]; at 3.7 µM,3%
same,growth inhibition,[5]; [17],-11%
same,growth inhibition,[5]; at 11.0 µM,10%
same,growth inhibition,[5]; at 33.0 µM,42%
same,growth inhibition,[5]; [18],74% (active)
same,growth inhibition,[5]; at 50.0 µM,63%
same,growth inhibition,[5]; at 100.0 µM,71% (active)
same,growth inhibition,[6]; at 1.2 µM,-1%
same,growth inhibition,[6]; at 3.7 µM,0%
same,growth inhibition,[6]; [17],-2%
same,growth inhibition,[6]; at 11.0 µM,2%
same,growth inhibition,[6]; at 33.0 µM,12%
same,growth inhibition,[6]; [18],20%
same,growth inhibition,[6]; at 50.0 µM,47.4%
same,growth inhibition,[6]; at 100.0 µM,33%
same,growth inhibition,[7]; at 1.2 µM,-1%
same,growth inhibition,[7]; at 3.7 µM,0%
same,growth inhibition,[7]; at 11.0 µM,7%
same,growth inhibition,[7]; at 33.0 µM,39%
same,growth inhibition,[7]; at 100.0 µM,75% (active)
same,growth inhibition,[8]; [17],-6%
same,growth inhibition,[8]; [18],74% (active)
same,growth inhibition,[8]; at 50.0 µM,78.8% (active)
same,growth inhibition,[10]; [17],-4%
same,growth inhibition,[10]; [18],21%
same,growth inhibition,[10]; at 50.0 µM,10.3%
same,growth inhibition,[16]; at 1.2 µM,-4%
same,growth inhibition,[16]; at 3.7 µM,0%
same,growth inhibition,[16]; [17],19%
same,growth inhibition,[16]; at 11.0 µM,2%
same,growth inhibition,[16]; at 33.0 µM,11%
same,growth inhibition,[16]; [18],88% (active)
same,growth inhibition,[16]; at 50.0 µM,75% (active)
same,growth inhibition,[16]; at 100.0 µM,27%
same,growth inhibition,[11]; at 1.2 µM,-4%
same,growth inhibition,[11]; at 3.7 µM,-2%
same,growth inhibition,[11]; at 11.0 µM,-7%
same,growth inhibition,[11]; at 33.0 µM,1%
same,growth inhibition,[11]; at 100.0 µM,55%
same,growth inhibition,[12]; at 1.2 µM,-3%
same,growth inhibition,[12]; at 3.7 µM,-1%
same,growth inhibition,[12]; at 11.0 µM,4%
same,growth inhibition,[12]; at 33.0 µM,22%
same,growth inhibition,[12]; at 100.0 µM,65%
same,growth inhibition,[13]; at 1.2 µM,10%
same,growth inhibition,[13]; at 3.7 µM,30%
same,growth inhibition,[13]; at 11.0 µM,-5%
same,growth inhibition,[13]; at 33.0 µM,41%
same,growth inhibition,[13]; at 100.0 µM,80% (active)
same,growth inhibition,[14]; [17],3%
same,growth inhibition,[14]; [18],89% (active)
same,growth inhibition,[14]; at 50.0 µM,73.2% (active)
same,growth inhibition,[15]; at 1.2 µM,-3%
same,growth inhibition,[15]; at 3.7 µM,0%
same,growth inhibition,[15]; at 11.0 µM,6%
same,growth inhibition,[15]; at 33.0 µM,30%
same,growth inhibition,[15]; at 100.0 µM,69%
